A short description of experiment [1]: Nuclear factor erythroid 2-related factor 2/antioxidant responsive element (Nrf2/ARE) small molecule agonists: luciferase reporter gene qHTS assay in human keratinocytes (AID 1919969). Further: nearly all actives have a fitted effect of over 35% in size. Further: potency means the concentration at half of the fitted maximal effect. On the technique in general: Reporter assays use an easily measured gene product as a stand-in for the process of interest.
For experiment [2], the target named is Gonadotropin-releasing hormone receptor (Homo sapiens) (UniProt P30968). Description: Human gonadotropin-releasing hormone receptor (GnRHR) small molecule agonists, calcium flux assay in GnRHR-HEK293 cells (AID 1920063). Further: nearly all actives have a fitted effect of over 35% in size. Further: potency means the concentration at half of the fitted maximal effect. In outline: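 Compounds dissolved in DMSO are pin-transferred onto dye-loaded GnRHR-HEK293 cells, which were seeded 18 h before at 37 C/5% CO2. Calcium signal is read as fluorescence intensity at 1 s intervals for 3 min.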
Chain of Gonadotropin-releasing hormone receptor (Homo sapiens) (P30968 whole entry, looked up): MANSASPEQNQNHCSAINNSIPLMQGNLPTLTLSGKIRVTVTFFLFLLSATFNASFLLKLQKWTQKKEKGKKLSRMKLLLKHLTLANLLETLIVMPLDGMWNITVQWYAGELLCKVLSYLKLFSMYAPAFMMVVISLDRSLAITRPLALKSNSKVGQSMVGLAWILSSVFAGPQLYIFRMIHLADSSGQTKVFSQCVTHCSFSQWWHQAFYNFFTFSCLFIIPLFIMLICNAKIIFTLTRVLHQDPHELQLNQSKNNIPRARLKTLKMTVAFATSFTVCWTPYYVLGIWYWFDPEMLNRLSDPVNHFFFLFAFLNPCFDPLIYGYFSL

Experiment [3] has as its target KiSS-1 receptor (Homo sapiens) (UniProt Q969F8). Description: Human kisspeptin (KISS1R) small molecule agonists, calcium flux assay in KISS1R-HEK293 cells (AID 1920064; active means well fitted activation curve with a large enough effect in the repeat runs). In outline:
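Cell line: HEK293, stable human KISS1R. Dye loading 1 h at 37 C after 18 h culture. Read: kinetic fluorescence, 480/540 nm, 3 min at 1 s intervals.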
In general terms: Calcium flux is commonly read through the fluorescence of an indicator in the cells.

Experiment [4] is described as follows: G protein-coupled receptor (GPCR) small molecule agonists, calcium flux assay: HEK293 wild type cell line counter screen (AID 1920065). In outline:
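Tox21 10K compounds, 15 concentrations each in triplicate, pin-transferred in DMSO onto dye-loaded cells; kinetic read at 480/540 nm for 3 min, 1 s intervals.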

A short description of experiment [5]: p53 small molecule agonists, cell-based qHTS assay with human liver microsomes (AID 1963577). Put shortly: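 In this qHTS, p53 response-element beta-lactamase cells receive test compound together with a microsome/NADPH activating system (0.5 mg/mL final each) and are incubated 16 h at 37 C before LiveBLAzer fluorescence detection.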
For orientation: In qHTS, concentration-response curves come from the screen itself.

The nature of experiment [6]: p53 small molecule agonists, cell-based qHTS assay with rat liver microsomes (AID 1963578). Put shortly: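 Agonist mode in p53RE-bla reporter cells, with compounds co-incubated 16 h at 37 C alongside 0.5 mg/mL rat liver microsomes and 0.5 mg/mL NADPH (final), followed by a 2 h LiveBLAzer detection step.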
A short description of experiment [7]: p53 small molecule agonists, cell-based qHTS assay with human liver microsomes: qHTS cell viability counter screen (AID 1963579). Further: nearly all actives have a fitted effect of over 45% in size. Further: potency means the concentration at half of the fitted maximal effect. Put shortly:
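Metabolically activated exposure: compounds, human liver microsomes and NADPH (0.5 mg/mL final apiece) were added to p53RE-bla cells seeded 5 h earlier, left 16 h at 37 C, and then assessed for viability by CellTiter-Glo luminescence.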

The nature of experiment [8]: p53 small molecule agonists, cell-based qHTS assay with rat liver microsomes: qHTS cell viability counter screen (AID 1963580). Further: nearly all actives have a fitted effect of over 45% in size. In outline:
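Cytotoxicity counter screen: intracellular ATP measured by CellTiter-Glo luminescence in the same wells as the beta-lactamase reporter read, on HCT-116 p53RE-bla cells exposed 16 h at 37 C to compounds with rat liver microsomes and NADPH, each 0.5 mg/mL final.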

Experiment [9] is described as follows: p53 small molecule agonists, cell-based qHTS assay: qHTS cell viability counter screen (AID 1963581). Further: nearly all actives have a fitted effect of over 45% in size. Put shortly:
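ATP content measured by luminescence in HCT-116 p53RE-bla cells treated 16 h at 37 C, same wells as the reporter screen.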

Experiment [10] can be described thus: p53 small molecule agonists, cell-based qHTS assay (AID 1963582; active means well fitted activation curve with a large enough effect in the signal ratio in the repeat runs, not every such curve was filed as active; the % refers to the signal ratio). Put shortly:
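16 h compound exposure (37 C) of p53 response element–bla cells, preceded by 5 h recovery at 37 C/5% CO2; read-out via LiveBLAzer B/G FRET substrate, 2 h RT, fluorescence intensity.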

Experiment [11] in a line: cAMP Responsive Elements (CRE) small molecule agonists, cell-based qHTS assay (AID 1963590). Put shortly: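 HEK 293T cells stably bearing CRE-bla were plated at 2,000 cells per well and rested 18 h. Compounds, positive controls or DMSO were added for 3 h at 37 C. LiveBLAzer B/G substrate was then loaded for 2 h at room temperature.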
Experiment [12] can be described thus: cAMP Responsive Elements (CRE) small molecule antagonists, cell-based qHTS assay (AID 1963591; active means well fitted inhibition curve with a large enough effect in the signal ratio in the repeat runs, not every such curve was filed as active; the % refers to the signal ratio). Put shortly: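 First, CRE-bla HEK293T cells settled 18 h at 37 C. Next, compound and 0.25 uM final NKH477 were applied for 3 h. Last, LiveBLAzer B/G substrate was loaded for 2 h at room temperature.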
Experiment [13] deals with Beta-2 adrenergic receptor (Homo sapiens) (UniProt P07550). The experiment in a line: Adrenergic beta2 receptor (ADRB2) small molecule antagonists, cell-based qHTS assay (AID 1963592). Further: nearly all actives have a fitted effect of over 50% in size. Further: potency means the concentration at half of the fitted maximal effect. Put shortly: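 Assay format: CHO-ADRB2 cells, 18-20hr seeding at 37C/5% CO2, then compound plus 1nM isoproterenol agonist mix for 0.5hr RT. Homogeneous time-resolved fluorescence cAMP detection after 1hr, expressed as 665/615 nm ratio.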
Chain of Beta-2 adrenergic receptor (Homo sapiens) (P07550 whole entry, looked up): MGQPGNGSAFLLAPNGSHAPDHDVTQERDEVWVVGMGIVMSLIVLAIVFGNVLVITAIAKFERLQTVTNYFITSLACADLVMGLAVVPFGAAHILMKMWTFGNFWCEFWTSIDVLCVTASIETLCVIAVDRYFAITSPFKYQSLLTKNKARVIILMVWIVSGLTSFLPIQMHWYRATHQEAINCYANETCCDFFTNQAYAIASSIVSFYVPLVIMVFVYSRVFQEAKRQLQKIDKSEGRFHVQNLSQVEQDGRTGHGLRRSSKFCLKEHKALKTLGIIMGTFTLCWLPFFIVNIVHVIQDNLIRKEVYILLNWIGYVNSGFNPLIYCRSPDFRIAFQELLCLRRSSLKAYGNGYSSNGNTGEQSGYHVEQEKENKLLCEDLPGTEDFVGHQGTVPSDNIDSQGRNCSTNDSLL

For experiment [14] the target is unchanged. Description: Adrenergic beta2 receptor (ADRB2) small molecule agonists, cell-based qHTS assay (AID 1963593).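 Further: CHO cells stably overexpressing human ADRB2.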 Put shortly:
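CHO cells stably over-expressing ADRB2 were plated overnight at 37C, then dosed with compounds plus a stimulation mix containing 100uM IBMX and 25uM Ro-20-1724 for 0.5hr at room temperature. cAMP was measured by HTRF competition, 1hr.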

In experiment [15] the target is D(2) dopamine receptor (Homo sapiens) (UniProt P14416). The experiment in a line: Dopamine D2 receptor (DRD2) small molecule agonists, cell-based qHTS assay (AID 1963594). Further: nearly all actives have a fitted effect of over 35% in size. In outline: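 HEK293 cells stably expressing human DRD2, pre-treated with PDE inhibitor Ro20-1724 (0.1 mM final) and compound 10 min at room temperature, then stimulated with NKH477 (200nM […]) for 30 min. cAMP read by HTRF (665/620 nm).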
Chain of D(2) dopamine receptor (Homo sapiens) (P14416 whole entry, looked up): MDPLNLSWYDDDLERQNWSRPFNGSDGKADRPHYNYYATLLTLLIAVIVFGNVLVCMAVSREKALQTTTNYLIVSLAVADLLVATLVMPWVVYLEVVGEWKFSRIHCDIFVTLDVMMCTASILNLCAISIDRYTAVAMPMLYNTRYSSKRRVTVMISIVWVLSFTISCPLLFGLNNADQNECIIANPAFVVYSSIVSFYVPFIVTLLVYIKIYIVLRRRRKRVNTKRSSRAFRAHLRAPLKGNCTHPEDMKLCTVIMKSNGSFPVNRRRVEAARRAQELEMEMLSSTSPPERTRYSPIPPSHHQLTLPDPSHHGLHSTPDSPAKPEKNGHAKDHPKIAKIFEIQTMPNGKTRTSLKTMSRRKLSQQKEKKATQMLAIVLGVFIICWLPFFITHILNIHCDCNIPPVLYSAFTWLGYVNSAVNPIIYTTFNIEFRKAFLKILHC

The target in experiment [16] is 5-hydroxytryptamine receptor 2A (Homo sapiens) (UniProt P28223). Description: 5-hydroxytryptamine receptor 2A (HTR2A) small molecule antagonists, cell-based qHTS assay (AID 1963586). Further: nearly all actives have a fitted effect of over 45% in size. Further: potency means the concentration at half of the fitted maximal effect. In outline: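 CHO cells stably expressing human HTR2A were plated for 18 h at 37 C, then loaded with calcium dye for 1 h. Compounds were preincubated 5 min at room temperature before DOI (4 nM solution) was added. Kinetic fluorescence was read for 3 min.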
Chain of 5-hydroxytryptamine receptor 2A (Homo sapiens) (P28223 whole entry, looked up): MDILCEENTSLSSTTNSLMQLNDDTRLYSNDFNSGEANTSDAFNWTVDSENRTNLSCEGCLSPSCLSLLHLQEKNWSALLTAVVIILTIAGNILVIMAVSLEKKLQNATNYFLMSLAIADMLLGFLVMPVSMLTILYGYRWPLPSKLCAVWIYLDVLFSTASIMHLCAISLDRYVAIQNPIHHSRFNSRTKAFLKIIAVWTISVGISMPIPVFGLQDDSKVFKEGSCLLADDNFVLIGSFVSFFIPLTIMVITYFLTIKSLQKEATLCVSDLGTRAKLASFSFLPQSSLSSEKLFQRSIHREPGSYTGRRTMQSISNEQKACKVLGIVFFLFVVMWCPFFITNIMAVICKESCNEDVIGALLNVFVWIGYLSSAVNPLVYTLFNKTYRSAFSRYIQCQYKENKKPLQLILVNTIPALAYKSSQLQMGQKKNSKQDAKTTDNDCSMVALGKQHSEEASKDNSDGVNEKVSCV

The target is the same in experiment [17]. Description: 5-hydroxytryptamine receptor 2A (HTR2A) small molecule agonists, cell-based qHTS assay (AID 1963587). Further: nearly all actives have a fitted effect of over 30% in size. Further: potency means the concentration at half of the fitted maximal effect. Put shortly:
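CHO cells stably expressing human HTR2A, plated 18 h, loaded with calcium dye 1 h at 37 C. Agonist mode: compounds added and intracellular calcium fluorescence recorded kinetically for 2 min at 1 sec intervals.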

Experiment [18] concerns the target Muscarinic acetylcholine receptor M1 (Homo sapiens) (UniProt P11229). The experiment in a line: Cholinergic receptor muscarinic 1 (CHRM1) small molecule antagonists, cell-based qHTS assay (AID 1963588). Further: nearly all actives have a fitted effect of over 40% in size. Further: potency means the concentration at half of the fitted maximal effect. In outline:
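Compounds were tested at 15 concentrations in three independent runs. Dye-loaded CHRM1-CHO cells were exposed 5 min at room temperature before stimulation by acetylcholine added at 50nM. Intracellular calcium was read kinetically on FDSS for 3 min.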

The target is the same in experiment [19]. The experiment in a line: Cholinergic receptor muscarinic 1 (CHRM1) small molecule agonists, cell-based qHTS assay (AID 1963589). Further: nearly all actives have a fitted effect of over 35% in size. Put shortly:
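Homogeneous fluorescence calcium flux, agonist mode. Human M1-expressing CHO cells; compound dosed at 15 concentrations, three independent runs; signal sampled every 1 sec.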

Experiment [20] deals with D(2) dopamine receptor (Homo sapiens) (UniProt P14416). The experiment in a line: Dopamine D2 receptor (DRD2) small molecule antagonists, cell-based qHTS assay (AID 1963595; active means well fitted inhibition curve with a large enough effect in the signal ratio in the repeat runs, with a control signal flat; the % refers to the signal ratio; further: potency means the concentration at half of the fitted maximal effect). In outline: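 HEK293 cells stably expressing DRD2, preincubated with 0.1 mM Ro20-1724 and compounds 10 min, were stimulated with 200 nM NKH477 plus 12 nM quinpirole for 30 min at room temperature; cAMP measured by HTRF (665/620 nm).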

Molecules are shown by their SMILES. Several values for one entry are separate records, joined by “and”; a condition that tells them apart may be missing. Equal values may be shown once. Results filed as inconclusive are left out. Some compounds were tested as several samples or in several runs, with calls that do not always agree. Activity calls are given as the source filed them. Unless noted, the call rests on the fitted dose curve.

Chain of Muscarinic acetylcholine receptor M1 (Homo sapiens) (P11229 whole entry, looked up): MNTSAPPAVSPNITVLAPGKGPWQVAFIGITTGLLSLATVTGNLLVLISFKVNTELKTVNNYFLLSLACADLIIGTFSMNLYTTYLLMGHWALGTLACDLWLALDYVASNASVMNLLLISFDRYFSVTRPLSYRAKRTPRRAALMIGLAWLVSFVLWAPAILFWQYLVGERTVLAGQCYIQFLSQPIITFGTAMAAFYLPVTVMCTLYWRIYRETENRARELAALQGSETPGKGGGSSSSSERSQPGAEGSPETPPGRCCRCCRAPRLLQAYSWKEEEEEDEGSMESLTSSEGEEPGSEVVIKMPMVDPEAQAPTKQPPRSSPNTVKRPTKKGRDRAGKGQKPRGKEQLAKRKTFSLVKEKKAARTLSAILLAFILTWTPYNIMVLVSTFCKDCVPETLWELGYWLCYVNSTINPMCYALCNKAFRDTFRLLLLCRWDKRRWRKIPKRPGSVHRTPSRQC
Chain of KiSS-1 receptor (Homo sapiens) (Q969F8 whole entry, looked up): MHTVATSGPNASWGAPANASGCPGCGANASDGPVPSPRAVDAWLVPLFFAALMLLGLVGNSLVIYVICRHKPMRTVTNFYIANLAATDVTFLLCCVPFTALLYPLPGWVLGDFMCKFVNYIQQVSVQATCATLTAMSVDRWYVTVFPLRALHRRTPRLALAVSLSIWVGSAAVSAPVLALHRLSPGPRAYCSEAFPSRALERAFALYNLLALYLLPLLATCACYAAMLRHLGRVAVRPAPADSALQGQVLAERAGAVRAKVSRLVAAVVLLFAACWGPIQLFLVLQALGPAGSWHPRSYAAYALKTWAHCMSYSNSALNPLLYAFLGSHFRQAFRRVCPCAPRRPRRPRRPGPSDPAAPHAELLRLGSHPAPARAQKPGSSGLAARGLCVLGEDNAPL

In the case of `CC(C)c1cccc(C(C)C)c1O`, the Potency result in [1], in experiment [2], in [3], in experiment [4], in experiment [5] and in experiment [6] was “inactive” in each case. Further, the Potency entry in experiment [7], in experiment [8], in experiment [9], in experiment [10], in experiment [11] and in [12] was “inactive” each time. The Potency result in experiment [13], in experiment [14] and in [15] was “inactive” each time.
Turning to `O=C(O)c1ccccn1`, the Potency entry in [1], in experiment [2], in experiment [3], in experiment [4], in [5] and in experiment [6] was “inactive” throughout. Moreover, the Potency entry in experiment [7], in [9], in [10], in experiment [16], in experiment [17] and in [18] was “inactive” each time. Besides, the Potency entry in [19], in [11], in experiment [12], in experiment [13], in experiment [14] and in experiment [20] was “inactive” each time.
Take `CCCCSP(=O)(SCCCC)SCCCC`: the Potency entry in experiment [1], in experiment [2], in experiment [3], in experiment [4], in [5] and in experiment [7] was “inactive” throughout. The Potency entry in [8], in experiment [9], in experiment [10], in [16], in [17] and in experiment [18] was “inactive” in each case. In addition, the Potency entry in experiment [19], in [11], in experiment [12], in experiment [13], in [15] and in experiment [20] was “inactive” each time.
In the case of `O=C1C(Cl)=C(Cl)C(=O)c2ccccc21`, the Potency in [1] was 5.46 µM (active) and 8.63 µM (active); in experiment [2], 34.8 µM (active); in experiment [7], 14.5 µM (active); in experiment [16], 26.6 µM (active); in [17] it was 6.94 µM (active); in experiment [20], 21.7 µM (active). Moreover, the Potency entry in experiment [3], in experiment [4], in experiment [5], in [6], in experiment [8] and in [9] was “inactive” each time. For the same compound, the Potency entry in experiment [10], in [18], in [19] and in experiment [15] was “inactive” throughout.
In the case of `O=Cc1ccccc1`, the Potency entry in experiment [1], in experiment [2], in experiment [3], in [4], in experiment [5] and in experiment [7] was “inactive” in each case. Besides, the Potency entry in [8], in [9], in experiment [16], in [17], in [18] and in [19] was “inactive” in each case. The Potency result in experiment [11], in experiment [12], in experiment [13] and in experiment [15] was “inactive” throughout.
With `Oc1ccc(-c2ccccc2)cc1`, the Potency in [1] is 61.1 µM (active); in experiment [13] it was 60.3 µM (active) and inactive. Also, the Potency entry in experiment [2], in [3], in [4], in experiment [5], in experiment [7] and in [8] was “inactive” throughout. Besides, the Potency entry in [9], in experiment [10], in experiment [17], in [18], in experiment [19] and in experiment [11] was “inactive” each time. In addition, the Potency result in [12], in experiment [15] and in [20] was “inactive” throughout.
For the compound `COC(C)(C)CCCC(C)C/C=C/C(C)=C/C(=O)OC(C)C` (centres undefined), the Potency in experiment [1] was 47.8 µM (active); in experiment [18] it was 3.3 nM (active) and inactive. For the same compound, the Potency result in experiment [2], in experiment [3], in experiment [4], in experiment [5], in experiment [6] and in experiment [7] was “inactive” each time. Further, the Potency entry in [8], in experiment [10], in experiment [16], in experiment [17], in experiment [19] and in experiment [11] was “inactive” each time. Also, the Potency result in experiment [12], in [13], in experiment [14], in [15] and in experiment [20] was “inactive” in each case.
Take `Cc1ccc(CCl)cc1`: the Potency entry in experiment [1], in experiment [2], in experiment [3], in experiment [4], in [5] and in experiment [6] was “inactive” throughout. For the same compound, the Potency result in experiment [7], in experiment [8], in experiment [9], in [16], in experiment [17] and in [18] was “inactive” throughout. Also, the Potency result in experiment [19], in experiment [11], in [12], in experiment [14] and in experiment [15] was “inactive” each time.
`Cc1cc(Cl)ccc1OCC(=O)O`: the Potency entry in experiment [1], in experiment [2], in experiment [3], in [4], in experiment [5] and in experiment [6] was “inactive” throughout. Besides, the Potency entry in [7], in [8], in [9], in [10], in experiment [16] and in experiment [17] was “inactive” in each case. Further, the Potency result in experiment [18], in experiment [19], in experiment [12], in experiment [13], in [14] and in experiment [15] was “inactive” in each case. Besides, the Potency result in [20] was “inactive”.
Take `COC(=O)NS(=O)(=O)c1ccc(N)cc1`: the Potency entry in experiment [1], in [2], in [3], in experiment [5], in [6] and in [7] was “inactive” in each case. The Potency result in experiment [8], in experiment [10], in experiment [16], in experiment [17], in experiment [18] and in experiment [19] was “inactive” each time. Besides, the Potency entry in experiment [11], in experiment [12], in [13], in experiment [15] and in experiment [20] was “inactive” each time.
As to `CCCn1cc[n+](C)c1`, the Potency result in experiment [1], in experiment [2], in [3], in experiment [4], in experiment [7] and in experiment [8] was “inactive” in each case. The Potency result in experiment [9], in [16], in [17], in [18], in [19] and in [11] was “inactive” each time. The Potency result in experiment [12], in experiment [13], in experiment [14], in experiment [15] and in [20] was “inactive” in each case.

Values taken from PubChem BioAssay (Tox21).
